# Assay results as given in publication PMC5540273 (PLoS ONE, 2017).
# Columns and labels:
# Details in all cases: concentration: 1 μM,replicates: in singlicate; n = 1
# CLK2 = tested on: CLK2
# CLK3 = tested on: CLK3
# CLK4 = tested on: CLK4
# CSF1R-autoinhibited = tested on: CSF1R-autoinhibited
# CSF1R = tested on: CSF1R
# CSK = tested on: CSK
# CSNK1A1L = tested on: CSNK1A1L
# CSNK1A1 = tested on: CSNK1A1
# CSNK1D = tested on: CSNK1D
# CSNK1E = tested on: CSNK1E
# CSNK1G1 = tested on: CSNK1G1
# CSNK1G2 = tested on: CSNK1G2
# CSNK1G3 = tested on: CSNK1G3
# CSNK2A1 = tested on: CSNK2A1
# CSNK2A2 = tested on: CSNK2A2
# CTK = tested on: T1, CTK
# T1 construct: gene MATK
# DAPK1 = tested on: DAPK1
# DAPK2 = tested on: DAPK2
# DAPK3 = tested on: DAPK3
# DCAMKL1 = tested on: T2, DCAMKL1
# T2 construct: gene DCLK1
# 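Also: KINOMEscan kinase panel screen.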
Compound,%Inh (CLK2) [%],%Inh (CLK3) [%],%Inh (CLK4) [%],%Inh (CSF1R-autoinhibited) [%],%Inh (CSF1R) [%],%Inh (CSK) [%],%Inh (CSNK1A1L) [%],%Inh (CSNK1A1) [%],%Inh (CSNK1D) [%],%Inh (CSNK1E) [%],%Inh (CSNK1G1) [%],%Inh (CSNK1G2) [%],%Inh (CSNK1G3) [%],%Inh (CSNK2A1) [%],%Inh (CSNK2A2) [%],%Inh (CTK) [%],%Inh (DAPK1) [%],%Inh (DAPK2) [%],%Inh (DAPK3) [%],%Inh (DCAMKL1) [%]
Cl.Cl.NC[C@H](CC1CCCCC1)NC(=O)c1cc(Br)c(-c2ccnc3[nH]ccc23)s1 [GSK1581427],71,57,69,0,48,0,42,53,86,85,6,26,40,55,0,0,71,12,19,16
C[C@@H](Oc1cc(-c2cnn(C3CCNCC3)c2)cnc1N)c1c(Cl)ccc(F)c1Cl,9,1,0,82,93.8,24,0,38,14,6,8,0,0,18,0,13,10,1,15,88
CC(C)Nc1cc(-c2ccc3c(N)n[nH]c3c2)nc(N)n1 [GSK2221681],44,23,63,0,4,0,5,18,34,22,0,2,19,13,28,0,30,42,51,7
Cl.Oc1cc(-c2nc(-c3ccccc3)[nH]c2-c2ccncc2)ccc1Cl [SB-386023],0,24,11,0,2,1,25,41,71,77,0,0,16,11,30,38,0,0,0,34
Cc1cc2cn[nH]c2cc1-c1cccc2c(N)c(C(N)=O)nnc12,11,15,0,0,6,98.3,35,34,22,30,12,13,12,19,5,80,9,3,32,71
CCN(CC)CCOc1ccc(Nc2ncc3cc(-c4c(Cl)cccc4Cl)c(=O)n(C)c3n2)cc1 [SB-601273],10,0,0,100,99.9,98.4,3,13,39,60,38,0,12,6,9,27,12,0,10,24
C[C@@H]1CCN(C(=O)CC#N)C[C@@H]1N(C)c1ncnc2[nH]ccc12,4,0,0,0,3,0,0,21,–,0,15,0,0,0,0,0,10,0,4,0
NC(=O)c1cc(-c2ccccc2)cc2c(C3CCNCC3)c[nH]c12 [GSK301362],3,14,25,0,53,0,20,0,50,72,3,0,19,31,20,4,23,9,40,14
Cc1ccc2c(-c3ccncc3)c(-c3ccc(F)cc3)nn2c1.Cl [GW461484],0,0,0,8,0,0,39,–,96.9,99.5,30,27,27,0,0,0,0,7,5,0
O=C(NCCNc1ccnc(NCc2ccc(F)cc2)n1)c1cc2ccccc2s1 [GSK1379944],0,19,22,0,9,68,25,0,72,26,32,98.8,9,0,66,0,0,0,81,1
CC(C)N1C(=O)Cc2cc(Nc3ncc(C(F)(F)F)c(NCc4cccc(S(C)(=O)=O)c4)n3)ccc21,34,0,38,0,8,14,2,0,0,0,0,19,0,55,82,64,22,20,20,30
CCn1c(-c2nonc2N)nc2c(C#CC(C)(C)O)nc(OCCN)cc21.Cl.Cl [GSK902056],7,27,20,0,11,0,18,0,0,41,0,0,12,0,46,0,0,0,21,0
C[C@H]1Oc2cc(cnc2N)-c2c(nn(C)c2C#N)CN(C)C(=O)c2ccc(F)cc21,4,0,22,0,15,0,20,0,35,0,0,27,10,0,0,0,0,83,16,88
Cc1occc1-c1nc(N)c(OC[C@@H](N)Cc2c[nH]c3ccccc23)cc1-c1cc2c(C)n[nH]c2cn1 [GSK1660450],97.5,80,97.6,0,18,0,71,–,96.6,99.7,79,74,83,76,48,11,64,69,59,24
Cc1cc(C(=O)Nc2ccc(Oc3ccc4nc(NC(=O)C5CC5)cn4n3)cc2)nn1-c1ccccc1,1,0,0,0,100,15,0,43,0,1,6,0,0,0,0,0,0,0,10,12
CCN(CC)CCCCNc1ncc2cc(-c3c(Cl)cccc3Cl)c(NC(=O)NC(C)(C)C)nc2n1,0,0,0,85,99.2,90.5,0,30,14,61,10,0,0,1,12,15,0,0,0,11
Cc1ccc(-n2nc(C(C)(C)C)cc2NC(=O)Nc2ccc(OCCN3CCOCC3)c3ccccc23)cc1 [GW839464],9,5,0,–,–,3,7,0,1,10,1,0,19,0,4,0,4,1,20,21
CN(C)CC(O)COc1ccc(Nc2nccc(-c3cnn4nc(N5CCOCC5)ccc34)n2)cc1 (centres unmarked) [GW767488],96.6,11,88,15,32,24,15,92.2,41,29,16,50,10,97.1,98.7,1,59,46,68,72
C=CC(=O)Nc1cc2c(Nc3ccc(F)c(Cl)c3)ncnc2cc1OCCCN1CCOCC1 [GW781483],0,0,4,35,13,5,22,0,0,26,0,1,99.8,27,16,4,0,0,0,15
Nc1nc(Nc2ccccc2)cc(-c2ccc3c(N)n[nH]c3c2)n1 [GSK2225749],40,0,80,0,0,0,10,21,15,0,2,0,13,34,24,0,34,49,62,12
Cl.Cl.Nc1nc(-c2ccc3c(N)n[nH]c3c2)cc(N2CCCC(NC(=O)c3ccccc3)C2)n1 (centres unmarked) [GSK2286775],15,14,0,0,15,5,4,0,0,24,0,0,21,0,6,6,28,0,13,15
Cc1n[nH]c2ccc(-c3cc(OC[C@@H](N)Cc4ccccc4)cnc3-c3ccoc3)cc12.O=C(O)C(F)(F)F.O=C(O)C(F)(F)F [GSK507358],54,23,60,0,17,0,94.4,–,98,99.9,71,90.6,91.7,10,8,0,0,0,13,0
Cl.Cl.NC[C@H](Cc1ccc(C(F)(F)F)cc1)NC(=O)c1cc(Br)c(-c2ccnc3[nH]ccc23)s1 [GSK1487252],39,22,57,3,0,0,16,27,55,54,0,8,24,0,14,0,0,0,6,17
CN(C)CCOc1ccc(-c2cc(-c3c[nH]nc3-c3ccccn3)ccn2)cc1 [GW835314],0,5,18,0,6,88,3,11,25,31,14,9,65,0,3,48,13,0,0,0
CNC(=O)c1ccccc1Sc1ccc2c(/C=C/c3ccccn3)n[nH]c2c1,–,0,0,86,99.9,3,10,23,10,0,0,18,0,0,0,8,0,0,0,31
COc1ccc(C[C@@H](CN)NC(=O)c2cc(Br)c(-c3ccnc4[nH]ccc34)s2)cc1.Cl.Cl [GSK1389063],91.4,77,95.2,0,56,0,81,88,90,95.9,33,79,73,57,64,2,26,13,18,64
O=C(NCCCN1CCOC1=O)c1cnc(NCc2cc(Cl)ccc2Cl)nc1NC1CCCC1,1,0,4,12,32,12,5,34,12,76,0,3,0,16,23,0,3,7,12,28
